Rows were chosen to be rich in hits. Some 2.8% of all compounds tested hit in one or more screens of this group.
WRN inhibitor: blocks human WRN helicase | Q14191 | WRN helicase unwinding, fluorescent forked duplex, kinetic | Potency, µM (top dose mostly 114 µM), for the others: at the highest dose activity change, negative = inhibition, hits mostly inhibitors | 360,000 tested, 0.46% active; also: potency is read from the fitted curve at half-maximal effect; % is scaled to controls: 0 for no effect and ±100 for the full control effect; nearly all actives have a fitted effect of over 55% in size
Target sequence (Q14191 whole entry, looked up): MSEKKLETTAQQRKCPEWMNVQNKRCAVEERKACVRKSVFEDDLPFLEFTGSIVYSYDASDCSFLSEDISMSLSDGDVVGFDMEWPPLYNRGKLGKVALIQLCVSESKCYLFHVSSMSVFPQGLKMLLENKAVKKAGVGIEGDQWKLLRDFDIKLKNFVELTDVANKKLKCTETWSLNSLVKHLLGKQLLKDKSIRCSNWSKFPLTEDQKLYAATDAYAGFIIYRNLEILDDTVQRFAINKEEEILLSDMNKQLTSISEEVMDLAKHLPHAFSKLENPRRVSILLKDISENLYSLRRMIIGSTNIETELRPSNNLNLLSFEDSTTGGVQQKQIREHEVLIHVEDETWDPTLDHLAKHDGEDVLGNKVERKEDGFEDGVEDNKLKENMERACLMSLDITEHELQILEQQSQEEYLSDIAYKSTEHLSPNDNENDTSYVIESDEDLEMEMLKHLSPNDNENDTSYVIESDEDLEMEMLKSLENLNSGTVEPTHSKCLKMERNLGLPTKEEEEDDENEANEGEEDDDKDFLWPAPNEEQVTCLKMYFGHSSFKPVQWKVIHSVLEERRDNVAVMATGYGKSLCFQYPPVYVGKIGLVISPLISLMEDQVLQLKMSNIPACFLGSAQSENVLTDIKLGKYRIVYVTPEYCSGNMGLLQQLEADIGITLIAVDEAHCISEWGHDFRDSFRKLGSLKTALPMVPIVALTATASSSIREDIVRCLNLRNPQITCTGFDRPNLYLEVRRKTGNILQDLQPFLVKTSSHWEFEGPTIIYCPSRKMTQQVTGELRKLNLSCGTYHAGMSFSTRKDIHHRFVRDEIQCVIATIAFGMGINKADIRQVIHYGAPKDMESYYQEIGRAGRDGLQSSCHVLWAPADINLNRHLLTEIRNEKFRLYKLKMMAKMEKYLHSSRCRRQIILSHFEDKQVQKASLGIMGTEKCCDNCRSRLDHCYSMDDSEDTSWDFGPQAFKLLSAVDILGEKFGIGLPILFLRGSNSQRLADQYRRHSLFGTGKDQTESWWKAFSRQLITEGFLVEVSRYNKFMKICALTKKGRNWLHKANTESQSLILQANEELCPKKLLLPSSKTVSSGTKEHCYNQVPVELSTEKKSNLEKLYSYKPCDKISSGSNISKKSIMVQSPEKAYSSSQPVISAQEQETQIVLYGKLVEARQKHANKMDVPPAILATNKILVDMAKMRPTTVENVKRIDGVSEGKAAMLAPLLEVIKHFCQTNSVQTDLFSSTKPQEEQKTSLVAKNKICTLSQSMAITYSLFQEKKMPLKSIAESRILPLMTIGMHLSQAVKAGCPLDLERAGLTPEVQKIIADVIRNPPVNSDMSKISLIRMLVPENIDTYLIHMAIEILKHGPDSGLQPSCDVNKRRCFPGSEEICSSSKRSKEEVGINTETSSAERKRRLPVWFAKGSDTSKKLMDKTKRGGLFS
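Primary qHTS, 1536-well format. 20 nM WRN + compound, 15 min RT; start with 100 nM forked fluorophore/quencher duplex, 2 mM ATP (final); kinetic read ex 525/em 598 nm.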
PI5P4Ka inh: inhibitors of human PI5P4K alpha. P48426. PI5P4Kalpha enzyme, ADP-Glo luminescence, 60 min; hits give low values. max response, %. 330,000 tested, 1.2% active; active = max response of -50% or lower; inconclusive = between -30% and -50%; inactive = -30% or higher; also: value at the top dose of about 77 µM; % is scaled to controls: 0 for no effect and ±100 for the full control effect
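Human PI5P4Kalpha with substrate in 0.038 M HEPES pH 7.4, 0.28 mM EGTA, 0.1% CHAPS, 5% DMSO; reaction started with 5 microM ATP (final), 60 min at room temperature. ADP formed read by ADP-Glo luminescence.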
POLH inh: blocks human DNA polymerase eta activity; Q9Y253; recombinant Pol eta, fluorescent DNA replication assay; Potency, µM (titrated, usually from 114 µM), for the others: top-dose activity change, negative = inhibition, usual class: inhibitors; 390,000 tested, 1.2% active; AID 588591; also: potency is read from the fitted curve at half-maximal effect; % is scaled to controls: 0 for no effect and ±100 for the full control effect
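Pol eta at 10 nM preincubated with compounds 15 min at room temperature; reaction started with fluorescent substrate (50 nM final) and read kinetically at 0 and 10 min.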
POLB inh: blocks human DNA polymerase beta activity. 340,000 tested, 1.3% active. P06746. Pol beta primer extension/strand displacement, fluorescence kinetic. Potency, µM (doses to about 114 µM), inactives show at the highest dose activity change, negative = inhibition, hits mostly inhibitors; also: potency is read from the fitted curve at half-maximal effect; % is scaled to controls: 0 for no effect and ±100 for the full control effect
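Values derive from four-parameter Hill fits of normalized kinetic data: reads at 0 and 10 min following addition of 50 nM substrate to 10 nM Pol beta preincubated 15 min with compound.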
Pol kappa inh: inhibitors of human DNA polymerase kappa; Q9UBT6; purified Pol kappa, fluorescent DNA synthesis assay, 10 min; Potency, µM (doses to about 107 µM), inactives show at the highest dose activity, negative = inhibition, most hits filed as inhibitors; 400,000 tested, 0.53% active; also: potency is read from the fitted curve at half-maximal effect; % is scaled to controls: 0 for no effect and ±100 for the full control effect
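Enzyme at 10 nM met test compounds for 15 min at room temperature. Substrate addition (50 nM final) began the reaction, which was monitored by fluorescence at 0 and 10 min.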
POLI inh: DNA polymerase iota (human) inhibition; 390,000 tested, 1% active; Potency, µM (series often up to 115 µM), without a hit: top-dose activity, negative = inhibition, usual class: inhibitors; Q9UNA4; Pol iota fluorescent replication assay, 10 min; also: potency is read from the fitted curve at half-maximal effect
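Fluorescent replication assay read twice, at 0 min and 10 min after adding 50 nM (final) substrate. Enzyme (10 nM) and compounds were first incubated 15 min at room temperature; enzyme-free buffer wells were negative controls.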
* hit, by the source's call; ? = inconclusive; . = no result shown; [ ] = another dose, or the depositor's remark. Unless noted, calls follow the shape of the dose curve; as a rule, active = well fitted curve in the direction sought with a large enough effect; inconclusive = small, poorly fitted or top-dose-only effect, or another doubt; inactive = no such curve, though single readings can be large; an effect the other way counts as inactive or inconclusive.

SMILES	WRN inhibitor	PI5P4Ka inh	POLH inh	POLB inh	Pol kappa inh	POLI inh
C[C@H](NC(=O)c1ncn(C)c1C(=O)N[C@@H](C)c1ccccc1)c1ccccc1	-3.7%	13.4	-14.9%	.	-13.1%	?
CCOc1ccc2nc3cc(NCc4ccc(OC)cc4)ccc3c(N)c2c1	35.5µM*	?	79.4µM*	28.2µM*	2.4%	2.0%
Cc1nc(SCC(=O)NCc2ccco2)c2c(C)c(C)sc2n1	-21.0%	3.1	-4.4%	3.0%	-0.8%	9.1%
O=[N+]([O-])c1cccnc1S(=O)(=O)c1ccccc1	-29.0%	8.5	-2.3%	13.2%	-4.0%	27.4%
C[n+]1ccc(/C=C/c2ccccc2O)c2ccccc21	-8.0%	0.7	1.5%	16.2%	1.1%	-10.4%
COc1cccc(/C=C2\SC(=S)N(C(C(=O)O)c3ccccc3)C2=O)c1OC (centres undefined)	-24.0%	0.0	-1.9%	29.1%	-22.2%	?
Nc1cc([N+](=O)[O-])ccc1N1C(=O)CCCC1=O	-12.1%	-9.3	8.8%	39.8µM*	-19.6%	?
COCCNc1nnc(SCC(=O)Nc2cc(C)on2)s1	4.0%	4.2	-4.6%	.	-2.6%	8.2%
Cc1cc(O)c(C(=O)/C=C/c2ccccc2Br)c(=O)o1	-13.6%[57.1 µM]	-69.7*	-26.1%	-8.3%	-37.9%	?
O=C(Nc1cccc(-c2cn3cccnc3n2)c1)c1ccc(Br)o1	-7.7%[57.1 µM]	.	-7.2%	1.0%	?	79.4µM*
CCN(CC)CCCC(C)Nc1cc(/C=C/c2ccccc2Cl)nc2cc(Cl)ccc12 (centres undefined)	.	.	.	.	1.7%[19.4 µM]	70.8µM*
Cc1cc(O)ccc1N=Cc1c(C(F)(F)F)[nH][nH]c1=O	-11.5%	-22.0	-1.4%	14.1µM*	-5.3%	8.91µM*
Cc1csc(N2CCN(c3cc4nc(-c5ccncc5)[nH]c4cc3Cl)CC2)n1	-9.4%	-7.2	8.3%	35.5µM*	-23.8%	?
Cc1ccc(Nc2cc(C)c(C#N)c3nc4ccccc4n23)c(C)c1	.	.	0.2%	29.1%	?	?
O=C(NC1CCCCC1)c1c2c(nc3ccccc13)CCC2	0.1%[11.6 µM]	?	?	20µM*	-19.5%	79.4µM*
O=C(CSc1ccc(-c2cccc([N+](=O)[O-])c2)nn1)N1CCCCC1	-5.7%	1.6	-22.3%	-1.3%	-7.3%	36.7%
CC1(c2nnc(-c3ccc(F)cc3)o2)CC(c2ccc([N+](=O)[O-])cc2)=NO1 (centres undefined)	1.0%	-8.0	-2.0%	6.5%	-1.8%	-18.8%
COCCNC(=S)Nc1ccc(N2CCOCC2)c(S(=O)(=O)Nc2ccc(Cl)cc2)c1	13.4%	?	-9.0%	.	.	.
Cc1ccc2oc3c(c(=O)c2c1)C(c1ccc(OCC(N)=O)cc1)N(Cc1ccc2c(c1)OCO2)C3=O (centres undefined)	.	.	-17.4%	0.6%	3.5%	11.3%
FC(F)(F)c1cc(CN2CC[C@@]3(CCCNC3)C2)cc(C(F)(F)F)c1	.	.	.	.	-11.2%[60.1 µM]	.
NS(=O)(=O)c1ccc(-c2ccc(C=C3C(=O)c4ccccc4C3=O)o2)cc1	-5.8%	1.2	-1.7%	24.8%	5.4%	?
CCc1ccc(NC(=O)CSc2nc(-c3ccc(C)cc3)nc3c2Cc2c(CO)cnc(C)c2O3)cc1	.	.	?	50.1µM*	-4.7%	?
O=C(COc1cc2oc(=O)c3c(c2cc1Cl)CCC3)Nc1ccc(CN2CCOCC2)cc1	-7.8%	6.6	-2.9%	18.9%	-4.2%	27.3%
Cc1ccc(C)c(NS(=O)(=O)c2ccc3[nH]c(=O)oc3c2)c1	-19.7%	?	31.6µM*	31.6µM*	?	?
CCCCS(=O)(=O)/C=C\C=C/S(=O)(=O)CCCC	44.7µM*	-5.1	?	?	-12.0%	?
SMILES	WRN inhibitor	PI5P4Ka inh	POLH inh	POLB inh	Pol kappa inh	POLI inh
O=C(Cn1c(SCC(=O)N2CCc3ccccc3C2)nc2ccccc21)NC1CCCC1	1.0%	.	-8.4%	89.1µM*	-6.8%	17.9%
CCCCCCCN(CCCCCCC)c1ccc(/C=C/c2ccnc3ccccc23)cc1	.	.	.	.	-1.8%	27.9%
NC1=NC(=O)/C(=C/c2ccccc2OS(=O)(=O)c2ccc3ccccc3c2)S1	-0.9%	-18.9	?	-0.9%	-7.3%	-18.7%
CC(S)C(=O)NCC(=O)O (centres undefined)	.	.	.	.	-3.9%[60.1 µM]	.
Cc1ccc2c(c1)sc[n+]2Cc1ccccc1	1.5%[11.6 µM]	.	-10.1%	22.5%	-13.0%	44.7µM*
Cc1occc1C(=O)N1CCN(c2ccc([N+](=O)[O-])cc2)CC1	2.6%	-7.3	-0.8%	39.8µM*	-4.9%	?
CC(C)(C)C1COc2ccccc2N1C(=O)c1cccc(Cl)c1 (centres undefined)	-1.6%	7.8	-3.4%	4.9%	-10.4%	60.0%
CCCCOc1ccc(-c2c(C#N)c(N)[nH]c(=S)c2C#N)cc1	-4.3%	-95.5*	-16.4%	0.2%	-13.6%	22.2%
Cc1ccc(-n2cccc2/C=C2\C(=N)N3N=C(C(C)C)SC3=NC2=O)cc1	-6.4%	-8.0	-12.1%	28.2µM*	-11.5%	12.1%
CC(C)C[C@@H](CN1CCC[C@H]1CN1C(=O)C(=O)NC[C@@H]1Cc1ccccc1)N1C[C@H](Cc2ccccc2)N(CC2CCCCC2)C(=O)C1=O	-8.3%	-2.6	.	.	.	.
Cc1ccc(NC(=O)Cn2c(SCc3ccc(F)cc3)nc3cccnc32)cc1F	.	.	-7.0%	-23.5%	-11.9%	9.7%
O=C(Nc1ccc(NC(=O)C2CC2)cn1)c1ccccc1	8.2%	-0.7	-13.9%	-7.8%	4.0%	-15.6%
Cn1c(Sc2ccc(C(=O)O)cc2[N+](=O)[O-])nnc1-c1ccccc1	?	-76.8*	-16.5%	41.8%	2.4%	35.6%
CCOC(=O)C1CCCN(C(=O)c2cc(-c3ccncc3)nc3ccccc23)C1 (centres undefined)	5.9%	-3.2	-23.3%	.	1.1%	32.3%
COc1cc(C2Nc3ccccc3-c3nnc(SCc4ccc(Cl)cc4)nc3O2)ccc1OCC(=O)O (centres undefined)	.	.	-8.3%	?	-25.9%	5.0%
CC(C)(C)c1[nH]nc2c1C(c1ccncc1)C(C#N)=C(N)O2 (centres undefined)	-4.3%	-50.8*	-12.9%	30.7%	-4.7%	9.5%
N#CC1=C(N)C2=C(N3CCCCC3)CCCC2C1(C#N)C#N (centres undefined)	?	-54.0*	4.3%	-0.3%	50.1µM*	?
COc1cccc2nccc(/C=C/c3ccc(N(C)C)cc3)c12	.	.	.	.	-19.6%	?
